The chains are these.
B1: chr22:41636480:41636706:+|CDS|ENSG00000196419|unk|FALSE|unique (ssRNA)
RNA: GGGAGUUCUACAGUCCGACGAUCAUGGGCCACGGAUCUGACUACUCACUCAGUGAAGUGCUGUGGGUCUGUGCCAACCUCUUUAGUGAUGUCCAAUUCAAGAUGAGUCAUAAGAGGAUCAUGCUGUUCACCAAUGAAGACAACCAACAGAGGAUUGAGCAUCA
B2: chr1:223774945:223775046:+|3pUTR|ENSG00000162909|msi1|total|mutant (ssRNA)
RNA: GGGAGUUCUACAGUCCGACGAUCAAAUACACUUUGUAUCUGGACCUCAAAAUUAUGGGAACAUUUACUUAAACGGAUGAUCACCGCUGAAAAUAAUGAUACUGUCAAUUUGAGACCGCAGAAGUUUCACACAUCAAAGUAAAACAACAGAGGAUUGAGCAUCA
B3: chr2:108783740:108783841:+|CDS_3pUTR|ENSG00000153201|msi1_unk|FALSE|overlapping (ssRNA)
RNA: GGGAGUUCUACAGUCCGACGAUCCAAUAAUUCUCAAUUUGUUAUAACACUGAAGAAAGCAGAACAUUUGGACUUUAAGCAUGUAGUAUUUGGGUUUGUUAAGGAUGGCAUGGAUACUGUGAAAAAGAUUGAAUCAUUUGGUUCCAACAGAGGAUUGAGCAUCA
B4: chr16:61647241:61654101:-|three_prime_utr|ENSG00000150394|control|control|control (ssRNA)
RNA: GGGAGUUCUACAGUCCGACGAUCAAAGAAACUUGACAGUGGAUUAUAAAUAAAUCACUGGAACUGAGCAUUCUGUAAUAUUCUAGGGUCACUCCCCUUAGAUACAACCAAUGUGGCUAUUUGUUUUAGAGGCAAGUUUAGCACCAACAGAGGAUUGAGCAUCA
B5: chr1:62864655:62864756:+|3pUTR|ENSG00000125703|unk|FALSE|unique (ssRNA)
RNA: GGGAGUUCUACAGUCCGACGAUCUUUGUUAACUGUGAUAUGCAUACACUUAUAUAAGCAGAAUUAUGAGUUAAAGUAAUACUUAGCAAUAUGAUUUUAUAAUGGCUCCUCAUUAUGCUUGCUGUUGAACCUUUUAUGAGGAGUCAACAGAGGAUUGAGCAUCA
B6: ENSG00000070961:be:win_6001|3pUTR|ENSG00000070961|bound_else_gene|NA|bound_elsewhere_windowed (ssRNA)
RNA: GGGAGUUCUACAGUCCGACGAUCCAAGACAUGCUUAGUGUGUAUUUCUCUCUUUGAGACACUGUAAUUUCUACCAGAAAUUUCCAGAGCAUUAUGUAGGUAGAAAAAAAUGCAAGCAAGCUGUUAAAGAUCUUGGAUCCCAUUCAACAGAGGAUUGAGCAUCA
B7: chr8:74853834:74853946:+|3pUTR|ENSG00000137558|unk|FALSE|unique (ssRNA)
RNA: GGGAGUUCUACAGUCCGACGAUCAAGUGCUUUUUUUUUUCUGAAUUAAUUAGGUAUUGGUAAAAUAUAUUUUUAAAUUUAGUUAGCUUUAUAAACACAAUUAGAAUUACAAUUAAUUAACAGAGGUAUAAUUGUCUCACUUUCCAACAGAGGAUUGAGCAUCA
B8: chr12:89642165:89642281:-|CDS|ENSG00000070961|unk|total|mutant (ssRNA)
RNA: GGGAGUUCUACAGUCCGACGAUCGCCAAAAACCUUUCUUCAAUCCGUAUGGGAAGCAUUACAAGAUGUCACUUUAAUUAUAUCCGAAAUUGCAGCCACCGUAUCAUUGGGCCUUUCUUUUUAUCAGCCUCCAGAAGGGGAUAACAACAGAGGAUUGAGCAUCA
B9: chr8:42175503:42175666:-|3pUTR|ENSG00000104368|msi1|FALSE|unique (ssRNA)
RNA: GGGAGUUCUACAGUCCGACGAUCAUGAAAGCAUGUCUCAAUAGUAAAAGAUAACAAGAUCUUUCAGGAAAGACGGAUUGCAUUAGAAAUAGACAGUAUAUUUAUAGUCACAAGAGCCCAGCAGGGCCUCAAAGUUGGGGCAGGCAACAGAGGAUUGAGCAUCA
B10: ENSG00000070961:be:win_6051|3pUTR|ENSG00000070961|bound_else_gene|NA|bound_elsewhere_windowed (ssRNA)
RNA: GGGAGUUCUACAGUCCGACGAUCCAGAAAUUUCCAGAGCAUUAUGUAGGUAGAAAAAAAUGCAAGCAAGCUGUUAAAGAUCUUGGAUCCCAUUAUAUAGUAUGUAUAGCUGAAAUCUGUAAUUCAAUCACUUUUUCUCUUUUACAACAGAGGAUUGAGCAUCA
B11: chr3:62294137:62294238:+|3pUTR|ENSG00000144724|msi1|FALSE|unique (ssRNA)
RNA: GGGAGUUCUACAGUCCGACGAUCUGAGACCCUUUAGUUAUUCUCCAUUAAUGCUUCUUAGUUUGUAAUACCAUACCUCACAGUAGGUAGAAGAAUGAAAACUUCUGCAGGUGUGUAAUUUUGAAACUAGUCCUCUAAAAAUUCCAACAGAGGAUUGAGCAUCA
B12: chr3:97755980:97756081:+|3pUTR|ENSG00000080224|unk|FALSE|unique (ssRNA)
RNA: GGGAGUUCUACAGUCCGACGAUCUAAUUAAAAAUCUCUUUCCUACCUUUAGUAAUUUGUAGGAUGAACUGUAUGCAUUUAGAUAGAAAUUGCUUUUGUUAAAUUUACAUUUAAACACAUCUUCAUUCACUUAGAGAAGCCAUACAACAGAGGAUUGAGCAUCA
B13: chr12:123662440:123662541:+|3pUTR|ENSG00000111358|unk|FALSE|unique (ssRNA)
RNA: GGGAGUUCUACAGUCCGACGAUCAAUGGAAAUCACAAUUUUAAGUCUAGGAAAUAAAGUAUUAUAUAUACUUUCAAACAAGCUAGCAAGGCUUUUAUUAUUACUUUUUUAUUUGAAAUAUCUUAUAUAUUUGGUUAGUUCUGUCAACAGAGGAUUGAGCAUCA
B14: chr8:42175503:42175666:-|3pUTR|ENSG00000104368|msi1|total|mutant (ssRNA)
RNA: B9 RNA with U41C, A42C, U83C, A84C, U89C, A90C, U104C, A105C
B15: chr3:97755980:97756081:+|3pUTR|ENSG00000080224|unk|total|mutant (ssRNA)
RNA: B12 RNA with U49C, A50C, U59C, A60C, U79C, A80C, U83C, A84C, U131C, A132C
B16: chr6:145382534:145384023:-|three_prime_utr|ENSG00000112425|control|control|control (ssRNA)
RNA: GGGAGUUCUACAGUCCGACGAUCUCAACAUGAUUUAACAGAUCUAUAUGUUAAAGGAGAAAAAGAUAUGUGGAUGCUAUCAAUAGUAGCUGAAAAGCAUUUUCAGAAAUCUGUAAGUAGAGGAAAUGUAUUCAUAUGUUUCUACAACAGAGGAUUGAGCAUCA
B17: chr8:74853834:74853946:+|3pUTR|ENSG00000137558|unk|total|mutant (ssRNA)
RNA: B7 RNA with U50C, A51C, U79C, A80C, U83C, A84C, U101C, A102C

Changes are numbered by the printed parent chain. Over roughly 5,800 sequences, “enrichment r” has its median near 0.54; the highest 2% begin near 16. The full list was thinned out, with the highest values kept by preference.

In the experiment the target is MSI1 full-length (mouse, UniProt Q61474 1-362). In words: nsRBNS (natural sequence RNA bind-n-seq); RBNS binding buffer (assumed for nsRBNS): 25 mM Tris pH 7.5, 150 mM KCl, 3 mM MgCl2, 0.01% Triton X-100, 500 ug/ml BSA, 20 U/ml SUPERase-In, 4 C; UNK is unkempt and MSI1 is Musashi-1; names of the RNAs are library labels; protein concentration not given here; high values mean tight binding.
Sequence of MSI1 full-length (Q61474 whole entry): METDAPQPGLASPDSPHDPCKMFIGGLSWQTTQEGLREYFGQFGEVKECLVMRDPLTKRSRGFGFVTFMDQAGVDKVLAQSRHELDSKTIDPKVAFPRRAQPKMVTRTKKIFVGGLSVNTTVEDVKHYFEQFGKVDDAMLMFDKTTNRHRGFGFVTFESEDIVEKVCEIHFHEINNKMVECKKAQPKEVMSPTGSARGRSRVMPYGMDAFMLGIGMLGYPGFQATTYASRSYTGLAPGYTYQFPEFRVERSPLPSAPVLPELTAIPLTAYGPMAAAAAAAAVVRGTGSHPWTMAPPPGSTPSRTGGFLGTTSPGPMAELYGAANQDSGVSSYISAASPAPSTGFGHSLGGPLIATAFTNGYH
Consider B1, for which the binding signal came to 0.384 enrichment R.

Turning to B2, the binding signal was 0.211 enrichment R.

The molecule B3 returned a binding signal of 0.864 enrichment R.

Turning to B4, the binding signal worked out at 1.27 enrichment R.

B5 gave a binding signal of 0.957 enrichment R.

As to B6, the binding signal was determined as 0.464 enrichment R.

As for B7, the binding signal was 47.1 enrichment R.

Turning to B8, the binding signal was determined as 0.453 enrichment R.

On to B9, for which the binding signal stood at 41.9 enrichment R.

In turn, B10 showed a binding signal of 37.4 enrichment R.

B11 showed a binding signal of 8.1 enrichment R.

B12 registered a binding signal of 19.4 enrichment R.

B13: the binding signal came to 12.8 enrichment R.

B14 had a binding signal of 0.44 enrichment R.

In turn, B15 came in with a binding signal of 1.21 enrichment R.

Regarding B16, the binding signal is 1.04 enrichment R.

B17 had a binding signal of 1.6 enrichment R.

These data come from paper PMC12136788.
